Results reported in PubChem BioAssay (Tox21).
Where “and” joins values, the source holds several entries; their conditions need not be identical. Equal entries are not always repeated. Records with an inconclusive call do not appear. Where a call stands in place of a potency, no number is given. Some structures have more than one record in an assay (separate samples or runs), and their calls can disagree. Calls of active or inactive are those of the source. Unless noted, the call rests on the fitted dose curve; in most records, active means well fitted curve in the direction sought with a large enough effect in the repeat runs; inconclusive means weak or mixed curves; inactive means no such curve, though single readings can be large; an effect the other way counts as inactive or inconclusive.

Assays:
[1] = A CellTox Green Cytotoxicity Assay to monitor cytotoxicity in HepG2 cells - 8 hour (AID 1224890); further: nearly all actives have a fitted effect of over 45% in size
In short: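 Cells and non-lytic dye reagent are dispensed together (600 HepG2 cells/well) and incubated 5 h before DMSO compound transfer. Kinetic fluorescence is then recorded in the same wells during 40 h at 37 C.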

[2] = qHTS assay to identify small molecule antagonists of the androgen receptor (AR) signaling pathway using the MDA cell line in the presence of 0.5 nM R1881 - cell viability counter screen (AID 1259242); further: nearly all actives have a fitted effect of over 45% in size
In short: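 Steps: plate MDA-kb2 cells, rest 5 hr at 37C without CO2; pin in compounds in DMSO; add R1881 to 0.5 nM final; incubate 16 hr; add CellTiter-Fluor, 30 min; read fluorescence.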

[3] = target: Estrogen receptor (Homo sapiens) (UniProt P03372); test: qHTS assay to identify small molecule antagonists of the estrogen receptor alpha (ER-alpha) signaling pathway using the BG1 cell line in the presence of 0.1 nM 17-beta-estradiol (AID 1259244); further: nearly all actives have a fitted effect of over 50% in size
Sequence of Estrogen receptor (Homo sapiens) (P03372 whole entry, looked up): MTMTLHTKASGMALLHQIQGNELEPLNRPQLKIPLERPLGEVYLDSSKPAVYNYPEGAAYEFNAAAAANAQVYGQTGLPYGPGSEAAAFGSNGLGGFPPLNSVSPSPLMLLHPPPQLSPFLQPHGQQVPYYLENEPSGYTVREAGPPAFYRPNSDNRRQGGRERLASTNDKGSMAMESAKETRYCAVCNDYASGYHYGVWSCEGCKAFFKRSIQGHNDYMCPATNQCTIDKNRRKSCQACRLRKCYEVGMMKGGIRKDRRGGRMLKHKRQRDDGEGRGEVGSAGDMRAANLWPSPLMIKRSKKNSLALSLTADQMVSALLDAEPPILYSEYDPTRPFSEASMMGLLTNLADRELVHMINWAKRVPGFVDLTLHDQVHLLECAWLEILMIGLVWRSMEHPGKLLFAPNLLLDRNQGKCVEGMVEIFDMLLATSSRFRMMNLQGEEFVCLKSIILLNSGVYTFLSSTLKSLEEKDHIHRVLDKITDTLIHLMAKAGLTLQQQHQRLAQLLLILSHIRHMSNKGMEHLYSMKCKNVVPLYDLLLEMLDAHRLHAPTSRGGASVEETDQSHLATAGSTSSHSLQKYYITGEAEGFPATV
In short: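 Antagonist mode: compounds in DMSO are pinned onto VM7Luc4E2 reporter cells, 0.1 nM final 17beta-estradiol is added, and after 22 h at 37C luciferase luminescence is measured with ONE-Glo.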

[4] = qHTS assay to identify small molecule phospholipidosis (PLD) inducers (AID 1259344; active means well fitted curve in the direction sought with a large enough effect; an effect the other way counts as inactive or inconclusive)
In short: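 Read-out is LipidTOX Red fluorescence (ex 595/em 615) imaged in HepG2 cells after 24 h compound exposure at 37 C, with Hoechst nuclear counterstain (ex 352/em 461) allowing per-cell normalisation.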

[5] = qHTS assay to identify small molecule HDAC inhibitors (AID 1259364); further: potency means the concentration at half of the fitted maximal effect;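 further: wild-type HCT-116 cells with endogenous class I/II HDAC activity; nearly all actives have a fitted effect of over 45% in size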
In short: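 Cells (HCT-116, wild type) are seeded at 1,500 per well, incubated overnight, treated with compound in DMSO for 2 hr, then developed with HDAC-Glo I/II reagent for 30 min at room temperature.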

[6] = qHTS assay to identify small molecule HDAC inhibitors - cell viability counter screen (AID 1259365); further: series mostly up to about 92 µM; nearly all actives have a fitted effect of over 50% in size
In short: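 Cytotoxicity was gauged in wild-type HCT-116 cells after a brief 2hr treatment with DMSO-dissolved compounds at 37C and 5% CO2, using CellTiter-Glo luminescence developed for 30min at room temperature.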

[7] = qHTS assay to identify small molecule agonists of the sonic hedgehog signaling (Shh) pathway - cell viability counter screen (AID 1259366); further: nearly all actives have a fitted effect of over 50% in size; further: potency means the concentration at half of the fitted maximal effect
In short: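 Stable Gli1-Luc NIH/3T3 clone, 2,000 cells/well. Compound exposure 24hr at 37C. Read-out: CellTiter-Fluor fluorescence.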

[8] = qHTS assay to identify small molecule antagonists of the sonic hedgehog signaling (Shh) pathway - cell viability counter screen (AID 1259367); further: nearly all actives have a fitted effect of over 55% in size
In short: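 Fluorescence read-out (CellTiter-Fluor, 1 hr at 37C) taken after 23 hr compound treatment of 3T3 Gli1-Luc cells stimulated with conditioned medium. Cells were seeded at 2,000 per well and pre-incubated 4 hr.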

[9] = qHTS assay to identify small molecule agonists of the sonic hedgehog signaling (Shh) pathway (AID 1259368; calls by dose curve;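 further: NIH/3T3-derived 3T3Gli1-Luc cells carrying a stable Gli1-driven firefly luciferase reporter; series mostly up to about 92 µM; nearly all actives have a fitted effect of over 15% in size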)
In short: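 Cells of a mouse NIH/3T3 clone stably expressing luciferase under the Gli1 transcriptional response element are exposed to test chemicals for 24 hr at 37 C. Pathway activation is detected as a rise in luminescence.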

[10] = qHTS assay to identify small molecule antagonists of the sonic hedgehog signaling (Shh) pathway (AID 1259369; calls by dose curve; further: nearly all actives have a fitted effect of over 45% in size; further: potency means the concentration at half of the fitted maximal effect)
In short: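 Cells are plated and held 4hr at 37 C, compounds (DMSO) are pinned in, conditioned medium is added to stimulate the pathway, and after 24hr luciferase reagent is added for 30min before luminescence is read.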

[11] = qHTS assay to identify small molecule agonists of the androgen receptor (AR) signaling pathway in the presence of an antagonist - cell viability counter screen (AID 1259379);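 further: MDA-kb2 human breast cancer cells carrying an MMTV luciferase reporter; series mostly up to about 92 µM; nearly all actives have a fitted effect of over 25% in size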
In short: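 Cytotoxicity is assessed by CellTiter-Fluor in MDA-kb2 cells carrying an MMTV-driven luciferase reporter. Cells receive 3.0uM nilutamide plus compounds at 15 concentrations and incubate 16 hr at 37C without CO2 before fluorescence reading.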

[12] = qHTS assay to identify small molecule agonists of the estrogen receptor beta (ER-beta) signaling pathway - cell viability counter screen (AID 1259380); further: nearly all actives have a fitted effect of over 30% in size; further: potency means the concentration at half of the fitted maximal effect
In short: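 Cytotoxicity is measured in parallel with the reporter screen: after 16 hr compound exposure at 37C and a 2 hr LiveBLAzer step, CellTiter-Glo is added to the same ER-beta-UAS-bla HEK293T wells and luminescence read after 30 min.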

[13] = qHTS assay to identify small molecule antagonists of the estrogen receptor beta (ER-beta) signaling pathway - cell viability counter screen (AID 1259382); further: series mostly up to about 92 µM; nearly all actives have a fitted effect of over 55% in size
In short: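 Cytotoxicity counter screen multiplexed with the beta-lactamase antagonist assay: GripTite HEK293T ER-beta-bla cells were treated 16 hr with test chemicals in the presence of 1nM 17-beta-estradiol, and viability was measured by CellTiter-Glo.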

[14] = target: Estrogen receptor (Homo sapiens) (UniProt P03372); test: qHTS assay to identify small molecule agonists of the estrogen receptor alpha (ER-alpha) signaling pathway in the presence of an antagonist (AID 1259383; calls by dose curve; further: nearly all actives have a fitted effect of over 15% in size; further: potency means the concentration at half of the fitted maximal effect; on activation: top concentration of the series differs between compounds)
In short: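 Agonist-mode confirmation in the presence of the ER antagonist ICI-182,780 at 10.0nM final. Breast-derived VM7Luc4E2 reporter cells were exposed to compounds for 22hr, and ERE-driven luciferase was quantified by luminescence.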

[15] = qHTS assay to identify small molecule agonists or antagonists of the thyroid stimulating hormone receptor (TSHR) signaling pathway - wild type cell line counter screen (AID 1259384; calls by dose curve)
In short: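 Wild-type Hek293 cells, 800/well, 18 h at 37C, then compound with Ro20-1724 for 30 min RT. cAMP by HTRF (cAMP-d2/anti-cAMP cryptate), 1 h RT, fluorescence read. 15 concentrations, triplicates.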

[16] = qHTS assay to identify small molecule antagonists of the estrogen receptor alpha (ER-alpha) signaling pathway using the BG1 cell line in the presence of 0.1 nM 17-beta-estradiol - cell viability counter screen (AID 1259241); further: nearly all actives have a fitted effect of over 40% in size
In short: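 Viability in VM7Luc4E2 cells after 22 hr compound exposure under 0.1 nM 17beta-estradiol stimulation, by CellTiter-Fluor.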

[17] = target: Estrogen receptor beta (Homo sapiens) (UniProt Q92731); test: qHTS assay to identify small molecule agonists of the estrogen receptor beta (ER-beta) signaling pathway (AID 1259377; active means well fitted activation curve with a large enough effect in the signal ratio in the repeat runs, not every such curve was filed as active; the % refers to the signal ratio)
Sequence of Estrogen receptor beta (Homo sapiens) (Q92731 whole entry, looked up): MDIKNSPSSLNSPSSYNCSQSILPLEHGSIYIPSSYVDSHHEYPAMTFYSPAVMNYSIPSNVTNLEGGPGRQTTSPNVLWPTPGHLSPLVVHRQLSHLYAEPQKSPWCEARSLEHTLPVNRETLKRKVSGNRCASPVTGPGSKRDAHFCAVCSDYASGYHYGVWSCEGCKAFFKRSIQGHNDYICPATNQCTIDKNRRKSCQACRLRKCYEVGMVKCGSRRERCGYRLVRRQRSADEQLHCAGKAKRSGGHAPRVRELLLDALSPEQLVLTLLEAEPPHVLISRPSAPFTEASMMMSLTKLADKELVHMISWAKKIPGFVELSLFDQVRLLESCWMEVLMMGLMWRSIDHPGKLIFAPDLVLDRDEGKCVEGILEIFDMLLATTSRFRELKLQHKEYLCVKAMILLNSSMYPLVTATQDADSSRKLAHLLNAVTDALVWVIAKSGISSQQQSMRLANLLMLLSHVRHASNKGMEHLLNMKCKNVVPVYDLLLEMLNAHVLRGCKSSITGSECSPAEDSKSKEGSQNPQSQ
In short: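 Measured by fluorescence intensity from a B/G FRET beta-lactamase substrate (2 h, room temperature) in ER-beta-UAS-bla HEK293T cells treated with DMSO-dissolved compounds for 16 hr at 37C and 5% CO2.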

[18] = target: Estrogen receptor beta (Homo sapiens) (UniProt Q92731); test: qHTS assay to identify small molecule antagonists of the estrogen receptor beta (ER-beta) signaling pathway (AID 1259378; active means well fitted inhibition curve with a large enough effect in the signal ratio in the repeat runs, not every such curve was filed as active; the % refers to the signal ratio)
In short: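 ER-beta-UAS-bla HEK293T cells in 2% charcoal-stripped FBS medium treated with compound plus 1nM final 17-beta-estradiol for 16 hr at 37C. Beta-lactamase reporter read by FRET substrate fluorescence after 2 hours at room temperature.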

[19] = target: Androgen receptor (Homo sapiens) (UniProt P10275); test: qHTS assay to identify small molecule antagonists of the androgen receptor (AR) signaling pathway using the MDA cell line in the presence of 0.5 nM R1881 (AID 1259243); further: nearly all actives have a fitted effect of over 50% in size
Sequence of Androgen receptor (Homo sapiens) (P10275 whole entry, looked up): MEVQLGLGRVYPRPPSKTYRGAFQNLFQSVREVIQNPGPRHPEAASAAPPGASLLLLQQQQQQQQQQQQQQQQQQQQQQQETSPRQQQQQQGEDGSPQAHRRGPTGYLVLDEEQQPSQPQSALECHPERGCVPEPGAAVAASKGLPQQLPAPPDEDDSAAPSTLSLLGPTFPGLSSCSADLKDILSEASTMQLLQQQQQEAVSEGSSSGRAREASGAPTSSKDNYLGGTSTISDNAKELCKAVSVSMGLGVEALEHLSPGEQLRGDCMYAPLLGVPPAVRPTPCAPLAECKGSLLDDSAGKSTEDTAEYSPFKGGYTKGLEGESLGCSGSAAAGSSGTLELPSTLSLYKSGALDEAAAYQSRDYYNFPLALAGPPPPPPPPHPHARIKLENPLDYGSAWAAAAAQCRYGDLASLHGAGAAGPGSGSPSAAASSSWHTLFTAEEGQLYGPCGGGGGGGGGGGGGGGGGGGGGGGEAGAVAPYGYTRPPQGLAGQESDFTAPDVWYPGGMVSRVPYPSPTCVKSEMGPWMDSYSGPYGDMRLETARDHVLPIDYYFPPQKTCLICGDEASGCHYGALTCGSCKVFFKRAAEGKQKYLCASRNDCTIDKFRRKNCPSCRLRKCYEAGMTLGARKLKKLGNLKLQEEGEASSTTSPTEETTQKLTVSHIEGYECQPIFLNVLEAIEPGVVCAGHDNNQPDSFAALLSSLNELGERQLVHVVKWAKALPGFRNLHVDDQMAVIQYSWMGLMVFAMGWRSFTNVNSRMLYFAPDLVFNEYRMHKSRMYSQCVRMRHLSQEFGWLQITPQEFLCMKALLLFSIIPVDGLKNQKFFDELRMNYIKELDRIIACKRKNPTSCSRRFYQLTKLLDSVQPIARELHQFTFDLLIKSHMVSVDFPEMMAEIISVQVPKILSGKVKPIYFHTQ
In short: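 Stably transfected MDA-kb2 cells express luciferase from an MMTV promoter bearing both AR and GR response elements. Compounds plus 0.5 nM R1881 (final) were incubated 16 hr at 37C without CO2, then luminescence measured.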

[20] = target: Androgen receptor (Homo sapiens) (UniProt P10275); test: qHTS assay to identify small molecule agonists of the androgen receptor (AR) signaling pathway in the presence of an antagonist (AID 1259381; calls by dose curve; further: nearly all actives have a fitted effect of over 15% in size)
In short: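 Agonist-mode confirmation screen: human MDA-kb2 cells stably expressing luciferase under an MMTV promoter bearing AR and GR response elements, co-treated with 3.0uM nilutamide (final). Luminescence measured after 16hr compound incubation.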

SMILES	Potency [1]	Potency [2]	Potency [3]	Potency [4]	Potency [5]	outcome [6]	Potency [7]	Potency [8]	outcome [9]	Potency [10]	Potency [11]	Potency [12]	Potency [13]	Potency [14]	Potency [15]	Potency [16]	outcome [17]	Potency [18]	Potency [19]	outcome [20]
C/C=C/c1ccc(O)c(OC)c1	inactive	inactive	inactive	inactive	inactive	inactive	inactive	inactive	inactive	inactive	inactive	inactive	inactive	inactive	inactive					
O=C(O)CN(CC(=O)O)CC(=O)O	inactive		inactive		inactive	inactive	inactive	inactive	inactive	inactive	inactive	inactive		inactive	inactive	inactive				
Oc1cccc(O)c1	inactive		inactive	inactive	inactive	inactive	inactive	inactive	inactive	inactive	inactive	inactive	inactive	inactive		inactive	inactive	inactive		
Cc1ccc(O)c(-n2nc3ccccc3n2)c1	inactive		inactive	inactive	1.08 µM (active) and 2.17 µM (active) and 1.5 µM (active)	inactive	60.6 µM (active) and inactive	inactive	inactive	60.6 µM (active) and inactive	inactive	inactive	inactive	inactive and 1.54 µM (active)	inactive	inactive	inactive	inactive		
OC[C@@H](O)[C@@H](O)[C@H](O)[C@H](O)CO	inactive		inactive	inactive	inactive	inactive	inactive	inactive	inactive	inactive	inactive	inactive		inactive		inactive				
CCOC(=O)C(C)(C)Oc1ccc(Cl)cc1	inactive	inactive	inactive	inactive	inactive	inactive	inactive	inactive	inactive	inactive	inactive	inactive		inactive			inactive	inactive		
COc1ccccc1NC(=O)CC(C)=O	inactive		inactive		inactive	inactive	inactive	inactive	inactive	inactive	inactive	inactive	inactive	inactive		inactive	inactive	inactive		
CC1=NN(c2ccccc2)C(=O)C1	inactive		inactive	inactive	inactive	inactive	inactive	inactive	inactive	inactive	inactive	inactive		inactive	inactive	inactive	inactive	inactive		
COc1ccccc1O	inactive		inactive	inactive	inactive	inactive	inactive	inactive	inactive	inactive	inactive	inactive	inactive	inactive		inactive	inactive	inactive		
O=c1c(-c2ccc(O)cc2)coc2cc(O)cc(O)c12	inactive			inactive	8.49 µM (active) and 6.86 µM (active) and 9.44 µM (active)	inactive	inactive	inactive	inactive	10.7 µM (active)	inactive	13.7 µM (active)	inactive		inactive	inactive			inactive	inactive
Cc1c(N(C)C)c(=O)n(-c2ccccc2)n1C	inactive		inactive	inactive	inactive	inactive	inactive	inactive	inactive	inactive	inactive	inactive		inactive	inactive	inactive	inactive	inactive		
COc1cc(O)c(C(=O)c2ccccc2)cc1S(=O)(=O)O	inactive	inactive	inactive	inactive	inactive	inactive	inactive	inactive	inactive	inactive	inactive	inactive	inactive	inactive	inactive		inactive	inactive	inactive	inactive
C[C@]12C=CC(=O)C=C1CC[C@@H]1[C@@H]2C(=O)C[C@@]2(C)[C@H]1CC[C@]2(O)C(=O)CO	inactive	inactive	inactive	inactive	inactive	inactive	inactive	inactive	inactive	inactive	inactive	inactive		inactive	inactive		inactive	inactive		
CC(C)(C)NCC(O)c1ccc(O)c(CO)c1 (stereo not given)	inactive	inactive	inactive	inactive	inactive	inactive	inactive	inactive	inactive	inactive	inactive	inactive	inactive	inactive			inactive	inactive		
CCCCCCCC(=O)OCC(O)CO (stereo not given)	inactive			inactive	inactive	inactive	inactive	inactive	inactive	inactive	inactive	inactive			inactive	inactive	inactive	inactive		
NC(=O)NO	inactive			inactive	inactive	inactive	inactive	inactive	inactive	inactive	inactive	inactive				inactive	inactive	inactive		
